PubChem BioAssay (NCATS)
Values without a mark were called inactive. Records with an inconclusive call do not appear. The list shows a part of the results. Where a call stands in place of a potency, no number is given. Calls of active or inactive are those of the source. Unless noted, calls follow the shape of the dose curve; as a rule, active = well fitted curve in the direction sought with a large enough effect; inconclusive = small, poorly fitted or top-dose-only effect, or another doubt; inactive = no such curve, though single readings can be large; an effect the other way counts as inactive or inconclusive.

Experiments:
[1] = molecular target: Tumor susceptibility gene 101 protein (Homo sapiens) (UniProt Q99816); assay: qHTS Assay for Iinhibitors of HIV-1 Budding by Blocking the Interaction of PTAP/TSG101: Hit Validation (AID 651600); also: nearly all actives have a fitted effect of over 70% in size; also: potency is read from the fitted curve at half-maximal effect
Tumor susceptibility gene 101 protein (Homo sapiens), sequence (Q99816 whole entry, looked up, the tested form may be a part): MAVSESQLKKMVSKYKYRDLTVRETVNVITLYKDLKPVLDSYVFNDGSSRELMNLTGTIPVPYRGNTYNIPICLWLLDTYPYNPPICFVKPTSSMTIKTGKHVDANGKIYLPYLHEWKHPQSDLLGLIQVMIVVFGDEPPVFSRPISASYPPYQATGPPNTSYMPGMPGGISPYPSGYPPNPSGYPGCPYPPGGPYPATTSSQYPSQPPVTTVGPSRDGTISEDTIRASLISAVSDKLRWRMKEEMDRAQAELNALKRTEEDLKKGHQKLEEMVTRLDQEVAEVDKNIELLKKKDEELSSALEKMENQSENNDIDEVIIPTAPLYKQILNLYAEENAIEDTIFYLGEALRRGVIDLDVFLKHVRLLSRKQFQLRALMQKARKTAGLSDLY
Outline: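 Compounds are added to the Tsg101 binding domain (10 uM final) in pH 7.5 HEPES buffer. FITC-PTAP peptide follows at 50 nM final. After 20 min at r.t., polarized FITC emission is measured.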

[2] = molecular target: Rap guanine nucleotide exchange factor 3 (Homo sapiens) (UniProt O95398); assay: Confirmatory qHTS for antagonist of cAMP-regulated guanine nucleotide exchange factor 3 (EPAC1) (AID 1645880); details: EPAC1 Rap1B-BODIPY-GDP exchange, fluorescence; activity, negative = inhibition: at 115 µM (top of the series); also: nearly all actives have a fitted effect of over 55% in size; also: potency is read from the fitted curve at half-maximal effect
Rap guanine nucleotide exchange factor 3 (Homo sapiens), sequence (O95398 whole entry, looked up): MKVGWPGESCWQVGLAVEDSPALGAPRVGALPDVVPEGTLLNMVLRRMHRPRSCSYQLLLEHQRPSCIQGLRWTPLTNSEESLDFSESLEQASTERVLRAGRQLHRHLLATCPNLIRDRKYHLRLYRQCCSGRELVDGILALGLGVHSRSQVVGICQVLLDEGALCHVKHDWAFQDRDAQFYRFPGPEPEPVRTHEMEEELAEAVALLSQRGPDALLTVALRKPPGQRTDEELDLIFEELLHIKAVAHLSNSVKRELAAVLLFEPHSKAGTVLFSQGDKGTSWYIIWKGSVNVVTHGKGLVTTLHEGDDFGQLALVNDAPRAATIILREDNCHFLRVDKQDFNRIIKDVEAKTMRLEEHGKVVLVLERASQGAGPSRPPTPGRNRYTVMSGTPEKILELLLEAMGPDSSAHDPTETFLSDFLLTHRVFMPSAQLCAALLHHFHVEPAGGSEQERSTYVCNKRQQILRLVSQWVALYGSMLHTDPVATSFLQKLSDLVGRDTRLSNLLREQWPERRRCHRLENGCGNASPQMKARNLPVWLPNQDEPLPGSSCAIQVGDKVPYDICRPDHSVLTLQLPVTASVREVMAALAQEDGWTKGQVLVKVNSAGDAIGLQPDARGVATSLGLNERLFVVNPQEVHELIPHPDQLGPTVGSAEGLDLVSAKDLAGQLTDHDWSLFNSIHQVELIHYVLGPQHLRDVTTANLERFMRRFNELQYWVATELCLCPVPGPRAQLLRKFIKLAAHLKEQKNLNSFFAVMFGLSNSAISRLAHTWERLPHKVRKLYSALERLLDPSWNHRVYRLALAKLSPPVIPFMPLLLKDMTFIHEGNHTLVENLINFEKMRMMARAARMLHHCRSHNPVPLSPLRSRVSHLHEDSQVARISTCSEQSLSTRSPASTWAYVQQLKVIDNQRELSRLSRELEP
Outline: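 Released BODIPY-GDP fluoresces less than Rap1-bound BODIPY-GDP; the signal is followed at 480/540 nm at 5-min intervals over 30 min, after 5 min at room temperature. Reactions contain 100 nM EPAC1, 250 nM RAP1B-BODIPY-GDP and 50 uM GDP; results are normalized to ATA and DMSO.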

[3] = molecular target: Rap guanine nucleotide exchange factor 4 (Homo sapiens) (UniProt Q8WZA2); assay: Confirmatory qHTS for antagonist of cAMP-regulated guanine nucleotide exchange factor 4 (EPAC2) (AID 1645885); also: nearly all actives have a fitted effect of over 25% in size; also: potency is read from the fitted curve at half-maximal effect
Rap guanine nucleotide exchange factor 4 (Homo sapiens), sequence (Q8WZA2 whole entry, looked up): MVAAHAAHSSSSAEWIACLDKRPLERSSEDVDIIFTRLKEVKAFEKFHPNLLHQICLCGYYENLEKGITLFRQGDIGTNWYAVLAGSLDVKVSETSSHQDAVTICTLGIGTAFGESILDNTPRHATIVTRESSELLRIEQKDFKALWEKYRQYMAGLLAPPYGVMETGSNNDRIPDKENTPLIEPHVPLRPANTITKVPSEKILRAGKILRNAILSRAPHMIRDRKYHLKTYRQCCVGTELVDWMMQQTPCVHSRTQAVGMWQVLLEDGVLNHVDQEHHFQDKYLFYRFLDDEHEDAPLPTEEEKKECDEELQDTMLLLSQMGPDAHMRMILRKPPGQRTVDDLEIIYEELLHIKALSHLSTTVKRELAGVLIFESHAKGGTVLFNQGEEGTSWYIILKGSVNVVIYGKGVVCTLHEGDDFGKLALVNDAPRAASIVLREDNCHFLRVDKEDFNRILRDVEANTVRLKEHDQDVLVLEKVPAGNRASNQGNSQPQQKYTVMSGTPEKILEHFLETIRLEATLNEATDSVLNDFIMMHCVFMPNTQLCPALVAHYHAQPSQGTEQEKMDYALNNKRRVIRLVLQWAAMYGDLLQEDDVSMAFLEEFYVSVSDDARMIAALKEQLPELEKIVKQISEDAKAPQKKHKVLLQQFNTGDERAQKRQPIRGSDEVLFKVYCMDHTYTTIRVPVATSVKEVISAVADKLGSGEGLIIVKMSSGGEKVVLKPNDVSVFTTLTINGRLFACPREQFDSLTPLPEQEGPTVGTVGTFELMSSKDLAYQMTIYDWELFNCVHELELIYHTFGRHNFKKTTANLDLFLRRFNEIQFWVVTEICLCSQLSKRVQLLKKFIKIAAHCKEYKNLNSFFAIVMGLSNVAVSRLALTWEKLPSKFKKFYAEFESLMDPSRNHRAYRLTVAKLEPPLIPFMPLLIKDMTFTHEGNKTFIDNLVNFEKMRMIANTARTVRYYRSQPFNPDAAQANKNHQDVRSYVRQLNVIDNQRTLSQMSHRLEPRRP

[4] = molecular target: Rap guanine nucleotide exchange factor 3 (Homo sapiens) (UniProt O95398); assay: Counterscreen qHTS for antagonist of cAMP-regulated guanine nucleotide exchange factor 3 (EPAC1) (AID 1645888)
Outline: (§1)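 Rap1B–BODIPY-GDP (250 nM) with 50 uM GDP; compounds pin-transferred to 9.74 nM–152 uM final (activator) or from 7.32 nM upwards (inhibitor). Fluorescence Ex/Em 480/540 nm read at 5 and 30 min, then after adding cAMP or buffer, at room temperature.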

[5] = molecular target: Rap guanine nucleotide exchange factor 3 (Homo sapiens) (UniProt O95398); assay: Counterscreen qHTS for agonist of cAMP-regulated guanine nucleotide exchange factor 3 (EPAC1) (AID 1645889); also: nearly all actives have a fitted effect of over 40% in size; also: potency is read from the fitted curve at half-maximal effect
Outline: as §1

[6] = molecular target: Lysosomal acid glucosylceramidase (Homo sapiens) (UniProt P04062); assay: Glucocerebrosidase-p2 (AID 348; in the data active = potency below about 10 µM; also: potency is read from the fitted curve at half-maximal effect); details: purified GBA, blue fluorogenic substrate, 40 min
Outline: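 Normal human glucocerebrosidase (0.2 nM) with blue fluorogenic substrate (80 uM final) in citrate/phosphate pH 5.9 with 10mM sodium taurocholate, 0.01% tween-20; 40 min RT, NaOH/glycine stop; fluorescence Ex 365/Em 440; AC50 from a titration from 0.6 nM upwards.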

[7] = AP1 Signaling Pathway (AID 357; active = well fitted curve in either direction with a large enough effect, not every such curve was filed as active;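 also: ME-180 reporter cells stimulated with EGF at its EC50 level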); details: ME-180 (cervical carcinoma) AP-1-bla reporter, EGF-induced, beta-lactamase ratio, 5 h; at 7.69 µM (top of the series) unless noted
Outline: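 In this screen, ME-180 cells in Opti-MEM with 0.5% dialyzed FBS received EC50 EGF and compound titrations for 5 h. AP-1 reporter beta-lactamase was detected via CCF4 ratio, giving AC50 for positive and negative modulators.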

[8] = molecular target: Cytochrome P450 1A2 (Homo sapiens) (UniProt P05177); assay: p450-cyp1a2 (AID 410; calls by dose curve; also: potency is read from the fitted curve at half-maximal effect)
Outline: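 Luminescent demethylation readout: Luciferin-ME (100uM, equal to Km) turned over by 20nM CYP1A2 for 60 min at room temperature after NADPH regeneration addition, following 10 min compound preincubation. Normalization used 57 uM furafylline as full inhibition.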

[9] = Stat Signaling Pathway (AID 446; active = well fitted curve in either direction with a large enough effect, not every such curve was filed as active;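 also: ME-180 cervical cancer cells given 40 pM IL-6 alongside compound; SIE-controlled beta-lactamase reporter measured as 460/530 nm FRET emission ratio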)
Outline: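 Normalization used AC90 stimulation (300 pM IL-6) and AC90 inhibition (125 nM pan-JAK inhibitor at 40 pM IL-6). The underlying signal is SIE-driven beta-lactamase in ME-180 cells after 5 h IL-6 exposure with compound.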

[10] = molecular target: Glucocorticoid receptor (Homo sapiens) (UniProt P04150); assay: GR-GFP Redistribution (AID 450;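 active = compounds whose dose series gives a full or clear partial fitted curve of increased nuclear translocation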; also: potency is read from the fitted curve at half-maximal effect); details: U2OS GR-GFP nuclear translocation, laser cytometry, 2 h
Glucocorticoid receptor (Homo sapiens), sequence (P04150 whole entry, looked up, the tested form may be a part): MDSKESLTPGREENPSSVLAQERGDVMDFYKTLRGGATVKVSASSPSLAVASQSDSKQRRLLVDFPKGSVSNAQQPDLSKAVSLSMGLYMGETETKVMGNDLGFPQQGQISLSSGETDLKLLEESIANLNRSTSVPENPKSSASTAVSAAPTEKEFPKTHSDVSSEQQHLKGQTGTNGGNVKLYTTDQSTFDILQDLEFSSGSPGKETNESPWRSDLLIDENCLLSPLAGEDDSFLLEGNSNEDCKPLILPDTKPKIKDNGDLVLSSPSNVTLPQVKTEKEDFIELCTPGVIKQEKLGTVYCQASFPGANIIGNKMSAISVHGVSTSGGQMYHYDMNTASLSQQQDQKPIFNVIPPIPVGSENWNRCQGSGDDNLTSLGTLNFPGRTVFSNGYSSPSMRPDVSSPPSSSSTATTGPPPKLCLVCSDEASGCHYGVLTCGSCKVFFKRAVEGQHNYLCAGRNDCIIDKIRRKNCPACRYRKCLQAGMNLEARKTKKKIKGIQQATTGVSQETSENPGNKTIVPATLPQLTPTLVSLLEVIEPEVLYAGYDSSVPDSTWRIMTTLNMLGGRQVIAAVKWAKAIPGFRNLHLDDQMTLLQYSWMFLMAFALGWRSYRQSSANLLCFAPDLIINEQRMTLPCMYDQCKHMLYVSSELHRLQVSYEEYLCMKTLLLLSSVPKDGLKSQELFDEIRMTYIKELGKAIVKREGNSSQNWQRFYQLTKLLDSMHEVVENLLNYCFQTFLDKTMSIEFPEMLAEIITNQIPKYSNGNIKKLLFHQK

[11] = molecular target: Glucocorticoid receptor (Homo sapiens) (UniProt P04150); assay: GR-EFC Redistribution (AID 451; calls by dose curve; also: potency is read from the fitted curve at half-maximal effect); details: CHO-K1 GR-EFC translocation, beta-gal luminescence, 2 h
Outline: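 CHO-K1 cells expressing nuclear EA and GR-ED fragments of b-gal; compounds titrated up to 46 uM final, 2 h at 37 C. GR nuclear translocation read as complemented b-gal luminescence after 1 h RT detection.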

[12] = molecular target: Mitogen-activated protein kinase 10 (Mus musculus) (UniProt Q61831); assay: JNK3 AlphaScreen Assay (AID 530; active = well fitted curve in either direction with a large enough effect, not every such curve was filed as active;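 also: kinase came from lysate of stimulated human HepG2 cells; signal reports phosphorylation of biotinylated GST-cJun 1-79 at Ser73 with 10 µM ATP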)
Outline: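 Activity was read by AlphaScreen after JNK3-containing HepG2 lysate (cytokine pre-activated) phosphorylated biotinylated GST-cJun with 10 uM ATP at room temperature. Phospho-Ser73 cJun antibody with Protein-A acceptor beads provided detection.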

[13] = molecular target: 3',5'-cyclic-AMP phosphodiesterase 4B (Homo sapiens) (UniProt Q07343); assay: qHTS Assay for Inhibitors of PDE-IV (AID 607; active = well fitted activation curve with a large enough effect in the main read-out, with a control signal flat, not every such curve was filed as active)
Outline: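 HEK293 ACTOne cells with CNG channel (1000/well), endogenous PDE4; membrane potential dye, compounds up to 22.9 uM final. Fluorescence Ex 535/Em 590; RO 20-1724 (100 uM final) as reference.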

[14] = molecular target: Cytochrome P450 2C9 (Homo sapiens) (UniProt P11712); assay: qHTS Assay for Inhibitors and Substrates of Cytochrome P450 2C9 (AID 883); also: potency is read from the fitted curve at half-maximal effect; nearly all actives have a fitted effect of over 60% in size
Cytochrome P450 2C9 (Homo sapiens), sequence (P11712 whole entry, looked up): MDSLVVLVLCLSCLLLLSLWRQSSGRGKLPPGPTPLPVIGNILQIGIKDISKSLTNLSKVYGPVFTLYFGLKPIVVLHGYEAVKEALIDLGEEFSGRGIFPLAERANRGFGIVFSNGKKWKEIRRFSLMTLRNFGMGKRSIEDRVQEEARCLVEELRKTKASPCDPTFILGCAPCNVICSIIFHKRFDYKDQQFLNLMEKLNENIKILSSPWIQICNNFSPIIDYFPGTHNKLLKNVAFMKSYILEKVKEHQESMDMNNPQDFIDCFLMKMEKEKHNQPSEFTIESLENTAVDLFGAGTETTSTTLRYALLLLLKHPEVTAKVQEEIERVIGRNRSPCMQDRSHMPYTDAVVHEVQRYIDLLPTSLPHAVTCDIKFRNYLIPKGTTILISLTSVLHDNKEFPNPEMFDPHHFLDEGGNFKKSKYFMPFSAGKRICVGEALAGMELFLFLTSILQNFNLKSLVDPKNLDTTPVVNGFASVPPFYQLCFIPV
Outline: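 Human CYP2C9 (10nM) with Luciferin-H at 100uM (its KM) in 25mM KPO4; compound preincubated 10 min at 37C, then NADPH regeneration for 60 min at 37C. Luciferin read by luminescence after detection reagent; normalized to 57uM sulphaphenazole as full inhibition.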

[15] = molecular target: Cytochrome P450 3A4 (Homo sapiens) (UniProt P08684); assay: qHTS Assay for Inhibitors and Substrates of Cytochrome P450 3A4 (AID 884); also: potency is read from the fitted curve at half-maximal effect; nearly all actives have a fitted effect of over 50% in size
Cytochrome P450 3A4 (Homo sapiens), sequence (P08684 whole entry, looked up): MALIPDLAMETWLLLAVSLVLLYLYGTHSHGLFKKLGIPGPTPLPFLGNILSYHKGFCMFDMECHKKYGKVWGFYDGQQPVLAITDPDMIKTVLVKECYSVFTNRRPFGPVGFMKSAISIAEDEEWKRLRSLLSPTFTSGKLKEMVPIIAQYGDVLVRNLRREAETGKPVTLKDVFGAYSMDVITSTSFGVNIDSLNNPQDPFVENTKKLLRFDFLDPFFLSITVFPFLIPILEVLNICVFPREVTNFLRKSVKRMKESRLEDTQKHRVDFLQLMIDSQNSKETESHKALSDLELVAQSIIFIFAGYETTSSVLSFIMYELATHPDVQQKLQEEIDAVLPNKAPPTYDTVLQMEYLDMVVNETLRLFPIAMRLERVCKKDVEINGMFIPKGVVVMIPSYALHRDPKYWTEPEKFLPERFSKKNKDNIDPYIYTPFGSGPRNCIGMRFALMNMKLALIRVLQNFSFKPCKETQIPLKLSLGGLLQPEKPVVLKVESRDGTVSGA
Outline: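 Luminescent readout of luciferin produced by CYP3A4 (20 nM) dealkylation of Luciferin-PPXE, 25 uM (its KM). NADPH-driven reaction ran 60 min at RT after 10 min compound preincubation; data scaled to 57 uM ketoconazole as 100% inhibition.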

[16] = molecular target: Cytochrome P450 3A4 (Homo sapiens) (UniProt P08684); assay: qHTS Assay for Activators of Cytochrome P450 3A4 (AID 885); also: nearly all actives have a fitted effect of over 65% in size
Outline: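 Human CYP3A4 dealkylates Luciferin-PPXE to luciferin, which luciferase detection converts to light. Substrate was at its KM (25uM), buffer 200mM KPO4, reaction 60 min at RT.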

[17] = molecular target: Cytochrome P450 2C19 (Homo sapiens) (UniProt P33261); assay: qHTS Assay for Inhibitors and Substrates of Cytochrome P450 2C19 (AID 899); also: potency is read from the fitted curve at half-maximal effect; nearly all actives have a fitted effect of over 60% in size
Cytochrome P450 2C19 (Homo sapiens), sequence (P33261 whole entry, looked up): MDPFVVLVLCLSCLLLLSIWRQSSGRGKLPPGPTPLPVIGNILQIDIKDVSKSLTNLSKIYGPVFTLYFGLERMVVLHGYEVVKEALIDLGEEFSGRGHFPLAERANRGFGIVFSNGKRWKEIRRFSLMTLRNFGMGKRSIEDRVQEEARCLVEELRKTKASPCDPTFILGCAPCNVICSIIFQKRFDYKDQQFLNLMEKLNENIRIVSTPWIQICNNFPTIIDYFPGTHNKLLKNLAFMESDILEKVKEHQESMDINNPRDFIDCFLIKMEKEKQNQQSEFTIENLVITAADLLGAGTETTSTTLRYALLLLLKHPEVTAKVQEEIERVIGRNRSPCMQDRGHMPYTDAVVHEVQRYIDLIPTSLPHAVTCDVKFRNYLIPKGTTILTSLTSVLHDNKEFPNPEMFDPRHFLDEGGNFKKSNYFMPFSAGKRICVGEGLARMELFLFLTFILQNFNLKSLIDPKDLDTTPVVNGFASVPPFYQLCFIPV
Outline: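 5 nM human CYP2C19 with 10uM Luciferin-H EGE (at KM) in 50mM KPO4, compound preincubated 10 min at 37C, then NADPH regeneration for 60 min at 37C. Luciferin read by luminescence after detection reagent; normalized to 57uM ketoconazole as full inhibition.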

[18] = molecular target: Flap endonuclease 1 (Homo sapiens) (UniProt P39748); assay: qHTS Assay for the Inhibitors of FEN1: Confirmatory Assay for Cherry-picked Compounds (AID 720498); details: FEN1 flap cleavage, TAMRA/BHQ2 fluorogenic DNA substrate; also: potency is read from the fitted curve at half-maximal effect; nearly all actives have a fitted effect of over 60% in size
Flap endonuclease 1 (Homo sapiens), sequence (P39748 whole entry, looked up): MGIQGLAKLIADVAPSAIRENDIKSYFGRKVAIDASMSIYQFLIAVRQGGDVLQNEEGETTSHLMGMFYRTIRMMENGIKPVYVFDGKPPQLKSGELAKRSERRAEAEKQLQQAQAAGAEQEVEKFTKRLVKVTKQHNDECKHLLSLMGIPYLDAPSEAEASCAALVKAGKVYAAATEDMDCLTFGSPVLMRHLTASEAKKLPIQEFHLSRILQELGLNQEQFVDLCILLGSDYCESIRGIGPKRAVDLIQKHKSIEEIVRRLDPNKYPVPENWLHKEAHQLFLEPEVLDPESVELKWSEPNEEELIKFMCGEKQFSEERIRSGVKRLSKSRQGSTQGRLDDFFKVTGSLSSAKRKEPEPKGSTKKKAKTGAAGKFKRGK
Outline: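 Human FEN1 (10 nM reagent) was preincubated with compounds for 15 min at room temperature, then 50 nM final double-flap DNA substrate (5'-TAMRA flap, BHQ-2 quencher strand) was added. Fluorescence (ex 525/em 598 nm) was read at 0 and 15 min.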

[19] = molecular target: DNA polymerase kappa (Homo sapiens) (UniProt Q9UBT6); assay: qHTS for Inhibitors of Polymerase Kappa: Confirmatory Assay for Cherry-picked Compounds (AID 720501); details: purified Pol-kappa, fluorescent strand-displacement substrate; also: potency is read from the fitted curve at half-maximal effect
Outline: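 10 nM human Pol-kappa was preincubated with compound 15 min at room temperature, then 50 nM (final) primer/template substrate with TAMRA-labeled reporter strand and BHQ-2-labeled template added. Fluorescence (Ex 525, Em 598 nm) read at 0 and 10 min.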

Structure (SMILES): CC(C)CCN1C(=O)c2cccc3c(N)ccc(c23)C1=O
- Potency [1]: 16.3 µM (active)
- Potency [2]: inactive
- Potency [3]: inactive
- activity change, negative = inhibition [4]: 154% [at 30.8 µM]
- Potency [5]: 12.6 µM (active)

Structure (SMILES): Clc1ccccc1NN(Cc1ccncc1)c1ccccc1Cl
- Potency [6]: > 11.4 µM
- activity change, negative = inhibition [7]: -14.2%
- Potency [8]: 5.01 µM (active)
- outcome [9]: inactive
- Potency [10]: > 46 µM
- Potency [11]: > 9.22 µM
- activity change, negative = inhibition [12]: 3.26% [at 11.4 µM]
- Potency [13]: inactive
- Potency [14]: 1.58 µM (active)
- Potency [15]: 0.251 µM (active)
- activity change, positive = activation [16]: -76.6% [at 11.4 µM]
- Potency [17]: 1.26 µM (active)
- Potency [2]: inactive
- Potency [3]: 16.9 µM (active)
- Potency [4]: inactive

Structure (SMILES): O=[N+]([O-])c1c(Nc2ccccn2)cc(Cl)c2nonc12
- Potency [2]: inactive
- Potency [4]: inactive

Structure (SMILES): CCCCn1c(=O)[nH]c2nc3cc(N)ccc3nc2c1=O
- Potency [1]: 6.51 µM (active)
- Potency [2]: inactive
- Potency [3]: inactive
- activity change, negative = inhibition [4]: 79.1% [at 30.8 µM]
- Potency [5]: 12.6 µM (active)

Structure (SMILES): CN1CC=C2C(C#N)=C(N)C(C#N)(C#N)C(c3ccsc3)C2C1 (configuration not stated)
- Potency [2]: inactive
- Potency [4]: inactive

Structure (SMILES): Cc1cccc(N2CCN(S(=O)(=O)c3ccc4c(c3)CCN4C(=O)CCC(=O)O)CC2C)c1 (configuration not stated)
- Potency [2]: 47.8 µM (active)
- Potency [3]: inactive
- Potency [5]: inactive

Structure (SMILES): CC(C)(C)C1COc2ccccc2N1C(=O)c1ccccc1Cl (configuration not stated)
- Potency [2]: inactive
- Potency [3]: 30.1 µM (active)
- Potency [5]: inactive

Structure (SMILES): c1ccc(-c2cnn3c(-c4ccccc4)c(-c4ccccc4)nc3n2)cc1
- Potency [1]: inactive
- Potency [2]: inactive
- Potency [3]: inactive
- Potency [4]: inactive

Structure (SMILES): Cc1cccc(N2CCCC2=Nc2ccc(Br)cc2C#N)c1
- Potency [2]: inactive
- Potency [4]: inactive
- Potency [5]: inactive

Structure (SMILES): Cn1ccc(=Nc2ccc(NC(=O)c3ccc(N=c4ccn(C)c5ccc([N+](=O)[O-])cc45)cc3)cc2)cc1
- Potency [18]: 9.53 µM (active)
- Potency [19]: 4.23 µM (active)
- Potency [2]: 42.6 µM (active)
- Potency [3]: 16.9 µM (active)
- Potency [4]: inactive
